Counter-ions that a name gives are not always drawn.
Experiments:
Test in all cases: phenotypically active (imaging signature differs from DMSO and reproducible) at any of 0.3-9 uM (binary (1 = active, 0 = inactive)); higher = active
Settings in all cases: treatment time: 24 h
A549-ACTB-RAB5A = test system: A549-ACTB-RAB5A
Outline: (§1)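 Live-cell features were measured per well and normalised to solvent control wells after fifteen gene-edited A549, HepG2 and WPMY1 reporter lines had been treated for 24 h at 0.3, 1, 3 or 9 µM in four wells each. A condition was deviating when ≥3 of 4 wells sat beyond the 95th percentile of control Euclidean distances. It was reproducible when the median replicate Pearson correlation exceeded the 95th percentile of non-replicates. Phenotypic activity demanded both.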

A549-CANX-COX4 = test system: A549-CANX-COX4
Outline: as §1

A549-GM130-SQSTM1 = test system: A549-GM130-SQSTM1
Outline: as §1

A549-TP53BP1-CLTA = test system: A549-TP53BP1-CLTA
Outline: as §1

A549-TUBA1B-RELA = test system: A549-TUBA1B-RELA
Outline: as §1

HepG2-ACTB-RAB5A = test system: HepG2-ACTB-RAB5A
Outline: as §1

HepG2-CANX-COX4 = test system: HepG2-CANX-COX4
Outline: as §1

HepG2-GM130-SQSTM1 = test system: HepG2-GM130-SQSTM1
Outline: as §1

HepG2-TP53BP1-CLTA = test system: HepG2-TP53BP1-CLTA
Outline: as §1

HepG2-TUBA1B-RELA = test system: HepG2-TUBA1B-RELA
Outline: as §1

WPMY1-ACTB-RAB5A = test system: WPMY1-ACTB-RAB5A
Outline: as §1

WPMY1-CANX-COX4 = test system: WPMY1-CANX-COX4
Outline: as §1

WPMY1-GM130-SQSTM1 = test system: WPMY1-GM130-SQSTM1
Outline: as §1

WPMY1-TP53BP1-CLTA = test system: WPMY1-TP53BP1-CLTA
Outline: as §1

WPMY1-TUBA1B-RELA = test system: WPMY1-TUBA1B-RELA
Outline: as §1

Measured: phenotypically active

C=C1C[C@]23C[C@@]1(O)CC[C@H]2[C@@]12C=C[C@H](O)[C@](C)(C(=O)O1)[C@H]2[C@@H]3C(=O)O [Gibberellic acid]
inactive: A549-ACTB-RAB5A 0 | A549-CANX-COX4 0 | A549-GM130-SQSTM1 0 | A549-TP53BP1-CLTA 0 | A549-TUBA1B-RELA 0 | HepG2-ACTB-RAB5A 0 | HepG2-CANX-COX4 0 | HepG2-GM130-SQSTM1 0 | HepG2-TP53BP1-CLTA 0 | HepG2-TUBA1B-RELA 0 | WPMY1-ACTB-RAB5A 0 | WPMY1-CANX-COX4 0 | WPMY1-GM130-SQSTM1 0 | WPMY1-TP53BP1-CLTA 0 | WPMY1-TUBA1B-RELA 0

N#Cc1ccc(C(c2ccc(C#N)cc2)n2cncn2)cc1 [Letrozole]
inactive: A549-ACTB-RAB5A 0 | A549-CANX-COX4 0 | A549-GM130-SQSTM1 0 | A549-TP53BP1-CLTA 0 | A549-TUBA1B-RELA 0 | HepG2-ACTB-RAB5A 0 | HepG2-CANX-COX4 0 | HepG2-GM130-SQSTM1 0 | HepG2-TP53BP1-CLTA 0 | HepG2-TUBA1B-RELA 0 | WPMY1-ACTB-RAB5A 0 | WPMY1-CANX-COX4 0 | WPMY1-GM130-SQSTM1 0 | WPMY1-TP53BP1-CLTA 0 | WPMY1-TUBA1B-RELA 0

CN(C)c1nc(N(C)C)nc(N(C)C)n1 [altretamine]
inactive: A549-ACTB-RAB5A 0 | A549-CANX-COX4 0 | A549-GM130-SQSTM1 0 | A549-TP53BP1-CLTA 0 | A549-TUBA1B-RELA 0 | HepG2-ACTB-RAB5A 0 | HepG2-CANX-COX4 0 | HepG2-GM130-SQSTM1 0 | HepG2-TP53BP1-CLTA 0 | HepG2-TUBA1B-RELA 0 | WPMY1-ACTB-RAB5A 0 | WPMY1-CANX-COX4 0 | WPMY1-GM130-SQSTM1 0 | WPMY1-TP53BP1-CLTA 0 | WPMY1-TUBA1B-RELA 0

COC1=C(O)C(=O)c2ccccc2C1=O [2-hydroxy-3-methoxy-naphtoquinone]
inactive: A549-ACTB-RAB5A 0 | A549-CANX-COX4 0 | A549-GM130-SQSTM1 0 | A549-TP53BP1-CLTA 0 | A549-TUBA1B-RELA 0 | HepG2-ACTB-RAB5A 0 | HepG2-CANX-COX4 0 | HepG2-GM130-SQSTM1 0 | HepG2-TP53BP1-CLTA 0 | HepG2-TUBA1B-RELA 0 | WPMY1-ACTB-RAB5A 0 | WPMY1-CANX-COX4 0 | WPMY1-GM130-SQSTM1 0 | WPMY1-TP53BP1-CLTA 0 | WPMY1-TUBA1B-RELA 0

CC1(COc2ccc(CC3SC(=O)NC3=O)cc2)CCCCC1 (stereo not given) [Ciglitazone]
inactive: A549-ACTB-RAB5A 0 | A549-CANX-COX4 0 | A549-GM130-SQSTM1 0 | A549-TP53BP1-CLTA 0 | A549-TUBA1B-RELA 0 | HepG2-ACTB-RAB5A 0 | HepG2-CANX-COX4 0 | HepG2-GM130-SQSTM1 0 | HepG2-TP53BP1-CLTA 0 | HepG2-TUBA1B-RELA 0 | WPMY1-ACTB-RAB5A 0 | WPMY1-CANX-COX4 0 | WPMY1-GM130-SQSTM1 0 | WPMY1-TP53BP1-CLTA 0 | WPMY1-TUBA1B-RELA 0

COc1ccc(OC)c(C(O)CNC(=O)CN)c1 (stereo not given) [midodrine]
inactive: A549-ACTB-RAB5A 0 | A549-CANX-COX4 0 | A549-GM130-SQSTM1 0 | A549-TP53BP1-CLTA 0 | A549-TUBA1B-RELA 0 | HepG2-ACTB-RAB5A 0 | HepG2-CANX-COX4 0 | HepG2-GM130-SQSTM1 0 | HepG2-TP53BP1-CLTA 0 | HepG2-TUBA1B-RELA 0 | WPMY1-ACTB-RAB5A 0 | WPMY1-CANX-COX4 0 | WPMY1-GM130-SQSTM1 0 | WPMY1-TP53BP1-CLTA 0 | WPMY1-TUBA1B-RELA 0

COc1ccc([C@@H]2CNC(=O)C2)cc1OC1CCCC1 [(R)-(-)-Rolipram]
inactive: A549-ACTB-RAB5A 0 | A549-CANX-COX4 0 | A549-GM130-SQSTM1 0 | A549-TP53BP1-CLTA 0 | A549-TUBA1B-RELA 0 | HepG2-ACTB-RAB5A 0 | HepG2-CANX-COX4 0 | HepG2-GM130-SQSTM1 0 | HepG2-TP53BP1-CLTA 0 | HepG2-TUBA1B-RELA 0 | WPMY1-ACTB-RAB5A 0 | WPMY1-CANX-COX4 0 | WPMY1-GM130-SQSTM1 0 | WPMY1-TP53BP1-CLTA 0 | WPMY1-TUBA1B-RELA 0

COC(=O)[C@H]1[C@H]2C[C@H]3c4[nH]c5ccccc5c4CCN3C[C@@H]2CC[C@@H]1O [Corynanthine hydrochloride]
inactive: A549-ACTB-RAB5A 0 | A549-CANX-COX4 0 | A549-GM130-SQSTM1 0 | A549-TP53BP1-CLTA 0 | A549-TUBA1B-RELA 0 | HepG2-ACTB-RAB5A 0 | HepG2-CANX-COX4 0 | HepG2-GM130-SQSTM1 0 | HepG2-TP53BP1-CLTA 0 | HepG2-TUBA1B-RELA 0 | WPMY1-ACTB-RAB5A 0 | WPMY1-CANX-COX4 0 | WPMY1-GM130-SQSTM1 0 | WPMY1-TP53BP1-CLTA 0 | WPMY1-TUBA1B-RELA 0

CS(=O)(=O)OCCCCOS(C)(=O)=O [busulfan]
inactive: A549-ACTB-RAB5A 0 | A549-CANX-COX4 0 | A549-GM130-SQSTM1 0 | A549-TP53BP1-CLTA 0 | A549-TUBA1B-RELA 0 | HepG2-ACTB-RAB5A 0 | HepG2-CANX-COX4 0 | HepG2-GM130-SQSTM1 0 | HepG2-TP53BP1-CLTA 0 | HepG2-TUBA1B-RELA 0 | WPMY1-ACTB-RAB5A 0 | WPMY1-CANX-COX4 0 | WPMY1-GM130-SQSTM1 0 | WPMY1-TP53BP1-CLTA 0 | WPMY1-TUBA1B-RELA 0

CN1CC(=O)N2[C@H](c3ccc4c(c3)OCO4)c3[nH]c4ccccc4c3C[C@@H]2C1=O [tadalafil]
inactive: A549-ACTB-RAB5A 0 | A549-CANX-COX4 0 | A549-GM130-SQSTM1 0 | A549-TP53BP1-CLTA 0 | A549-TUBA1B-RELA 0 | HepG2-ACTB-RAB5A 0 | HepG2-CANX-COX4 0 | HepG2-GM130-SQSTM1 0 | HepG2-TP53BP1-CLTA 0 | HepG2-TUBA1B-RELA 0 | WPMY1-ACTB-RAB5A 0 | WPMY1-CANX-COX4 0 | WPMY1-GM130-SQSTM1 0 | WPMY1-TP53BP1-CLTA 0 | WPMY1-TUBA1B-RELA 0

COC(=O)c1c(-c2cc(OC)c(OC)c(OC)c2)c2ccnc(OCc3ncccn3)c2c(=O)n1Cc1ccnc(C)c1 [T 0156 hydrochloride]
inactive: A549-ACTB-RAB5A 0 | A549-CANX-COX4 0 | A549-GM130-SQSTM1 0 | A549-TP53BP1-CLTA 0 | A549-TUBA1B-RELA 0 | HepG2-ACTB-RAB5A 0 | HepG2-CANX-COX4 0 | HepG2-GM130-SQSTM1 0 | HepG2-TP53BP1-CLTA 0 | HepG2-TUBA1B-RELA 0 | WPMY1-ACTB-RAB5A 0 | WPMY1-CANX-COX4 0 | WPMY1-GM130-SQSTM1 0 | WPMY1-TP53BP1-CLTA 0 | WPMY1-TUBA1B-RELA 0

CC(C)c1ccc(CC(=O)N2CCC[C@@H](c3cccc(OC(C)(C)C(=O)O)c3)C2)cc1
inactive: A549-ACTB-RAB5A 0 | A549-CANX-COX4 0 | A549-GM130-SQSTM1 0 | A549-TP53BP1-CLTA 0 | A549-TUBA1B-RELA 0 | HepG2-ACTB-RAB5A 0 | HepG2-CANX-COX4 0 | HepG2-GM130-SQSTM1 0 | HepG2-TP53BP1-CLTA 0 | HepG2-TUBA1B-RELA 0 | WPMY1-ACTB-RAB5A 0 | WPMY1-CANX-COX4 0 | WPMY1-GM130-SQSTM1 0 | WPMY1-TP53BP1-CLTA 0 | WPMY1-TUBA1B-RELA 0

O=C(O)CCN(O)C(=O)CCCCCCCCC1CC1
inactive: A549-ACTB-RAB5A 0 | A549-CANX-COX4 0 | A549-GM130-SQSTM1 0 | A549-TP53BP1-CLTA 0 | A549-TUBA1B-RELA 0 | HepG2-ACTB-RAB5A 0 | HepG2-CANX-COX4 0 | HepG2-GM130-SQSTM1 0 | HepG2-TP53BP1-CLTA 0 | HepG2-TUBA1B-RELA 0 | WPMY1-ACTB-RAB5A 0 | WPMY1-CANX-COX4 0 | WPMY1-GM130-SQSTM1 0 | WPMY1-TP53BP1-CLTA 0 | WPMY1-TUBA1B-RELA 0

Nc1ncnc2c1ncn2[C@@H]1O[C@H](CO)C[C@H]1O [Cordycepin]
inactive: A549-ACTB-RAB5A 0 | A549-CANX-COX4 0 | A549-GM130-SQSTM1 0 | A549-TP53BP1-CLTA 0 | A549-TUBA1B-RELA 0 | HepG2-ACTB-RAB5A 0 | HepG2-CANX-COX4 0 | HepG2-GM130-SQSTM1 0 | HepG2-TP53BP1-CLTA 0 | HepG2-TUBA1B-RELA 0 | WPMY1-ACTB-RAB5A 0 | WPMY1-CANX-COX4 0 | WPMY1-GM130-SQSTM1 0 | WPMY1-TP53BP1-CLTA 0 | WPMY1-TUBA1B-RELA 0
